# Test results from PubChem BioAssay (NCATS).
# Results filed as inconclusive are left out. A number with no mark means an inactive call. Activity calls are given as the source filed them. Calls follow the shape of the dose curve; as a rule, active = well fitted cell-killing curve with a large enough effect; inconclusive = small, poorly fitted or top-dose-only effect, or effect the other way; inactive = no such curve, though single readings can be large or run the other way. Non-standard residues stand in square brackets, D forms with d. Residues, ends and D or L forms follow the SMILES beside them. *: point of attachment. Sta = CC(C)C[C@H](N)[C@@H](O)CC(=O)O; Isovaleryl = CC(C)CC(=O)*
# Assay: Quantitative High-Throughput drug screen in 47 multiple myeloma cell lines against the NCATS MIPE library collection: KMM1_JCRB cell viability assay (AID 1918960); also: nearly all actives have a fitted effect of over 30% in size;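 as to viability (% of DMSO): 100% = DMSO-treated cells and 0% = medium-only wells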
# Settings: KMM1 myeloma viability, CellTiter-Glo ATP luminescence, 48 h; series mostly up to 45.8 µM; viability (% of DMSO): at the top concentration
# How it was run: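 ATP readout (CellTiter-Glo), 48 h drug incubation, 37 °C/5% CO2, 500 cells per well; normalisation to DMSO (100%) and media-only (0%) controls.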
# Potency is read from the fitted curve at half-maximal effect.
Compound,viability (% of DMSO),Potency
O=C(O)CCNC(=O)c1ccc(N=Nc2ccc(O)c(C(=O)O)c2)cc1,105%,
COc1cc2c(N3CCN(C(=O)Nc4ccc(OC(C)C)cc4)CC3)ncnc2cc1OCCCN1CCCCC1,81.7%,
CCN(CC)CCOc1ccc(Nc2ncc3cc(-c4c(Cl)cccc4Cl)c(=O)n(C)c3n2)cc1,,0.0332 µM (active)
Cc1nc2n(c(=O)c1CCN1CCC(c3noc4cc(F)ccc34)CC1)CCCC2,70.3%,
COC(=O)N[C@H](C(=O)N[C@@H](Cc1ccccc1)[C@@H](O)CN(Cc1ccc(-c2ccccn2)cc1)NC(=O)[C@@H](NC(=O)OC)C(C)(C)C)C(C)(C)C,110%,
Nc1cc(C(Cl)=C(Cl)Cl)c(S(N)(=O)=O)cc1S(N)(=O)=O,75.7%,
CCC1=C(C)CN(C(=O)NCCc2ccc(S(=O)(=O)NC(=O)NC3CCC(C)CC3)cc2)C1=O (stereo not drawn),106%,
CNC[C@H](O)c1ccc(O)c(O)c1,87.6% [at 92.2 µM],
Oc1ccc2ccccc2c1SSc1c(O)ccc2ccccc12,,23.5 µM (active)
CC(C)CC(=O)N[C@H](C(=O)N[C@H](C(=O)N[C@@H](CC(C)C)[C@@H](O)CC(=O)N[C@@H](C)C(=O)N[C@@H](CC(C)C)[C@@H](O)CC(=O)O)C(C)C)C(C)C (Isovaleryl-VV[Sta]A[Sta]-OH),90.7%,
Oc1ccc(-c2nc(-c3ccc(F)cc3)c(-c3ccncc3)[nH]2)cc1,119%,
CCCCCCCCCCCCCCCCCCCCCCO,103%,
CS(=O)(=O)OCCCCOS(C)(=O)=O,131%,
Nc1nc(N)c(N=O)c(OCC2CCCCC2)n1,,6.62 µM (active)
N=C(N=C(N)N)N1CCOCC1,94.8%,
C[C@H](Cn1cnc2c(N)ncnc21)OCP(=O)(O)O,116%,
O=c1c(O)c(-c2cc(O)c(O)c(O)c2)oc2cc(O)cc(O)c12,105%,
O=C(c1ccccc1)c1ccc2n1CCC2C(=O)O (stereo not drawn),95.7%,
CC[C@]1(O)C[C@H]2CN(CCc3c([nH]c4ccccc34)[C@@](C(=O)OC)(c3cc4c(cc3OC)N(C=O)[C@H]3[C@@](O)(C(=O)OC)[C@H](OC(C)=O)[C@]5(CC)C=CCN6CC[C@]43[C@@H]65)C2)C1,,0.0469 µM (active)

Compound,viability (% of DMSO),Potency
Cc1cc(O)c2c(c1)C(=O)c1cc(O)cc(O)c1C2=O,109%,
Nc1ccc(S(N)(=O)=O)cc1,111%,
O=C(NCC1CCCCN1)c1cc(OCC(F)(F)F)ccc1OCC(F)(F)F (stereo not drawn),,2.64 µM (active)
Cc1cc(=O)oc2cc(O)ccc12,100%,
Nc1ccn([C@@H]2O[C@H](CO)[C@@H](O)C2O)c(=O)n1 (stereo partly drawn),107%,
NC(=O)Cc1cccc(C(=O)c2ccccc2)c1N,115%,
COC(=O)C1=C(C)NC(C)=C(C(=O)OC(C)C)C1c1cccc2nonc12 (stereo not drawn),87.5%,
COc1ccc(C2(C#N)CCC(C(=O)O)CC2)cc1OC1CCCC1 (stereo not drawn),92.9%,
CCC(C)(Oc1ccc(C2(c3ccc(OC(C)(CC)C(=O)O)cc3)CCCCC2)cc1)C(=O)O (stereo not drawn),117%,
Cc1cc(C2CCCCC2)n(O)c(=O)c1,,9.35 µM (active)
CC1(C)C(=O)N(CCN2CCC(C(=O)c3ccc(F)cc3)CC2)c2ccccc21,,8.33 µM (active)
COCCCOc1ccnc(CS(=O)c2nc3ccccc3[nH]2)c1C (stereo not drawn),81.5%,
N=C(N)c1ccc2cc(OC(=O)c3ccc(N=C(N)N)cc3)ccc2c1,82.6%,
COc1cc2c(cc1OC)C1CC(=O)C(CC(C)C)CN1CC2 (stereo not drawn),87.6%,
O=C(NOCC1CC1)c1ccc(F)c(F)c1Nc1ccc(I)cc1Cl,,6.62 µM (active)
O=C(O)c1cccc(-c2noc(-c3ccccc3F)n2)c1,108%,
CN(C)c1ccc(O)c2c1C[C@H]1C[C@H]3[C@H](N(C)C)C(=O)C(C(N)=O)=C(O)[C@@]3(O)C(=O)C1=C2O,111%,
O=C(NCCO[N+](=O)[O-])c1cccnc1,115%,
Cc1c(C(=O)NN2CCCCC2)nn(-c2ccc(Cl)cc2Cl)c1-c1ccc(Cl)cc1,,23.5 µM (active)
